# Source: PubChem BioAssay
# HCMV inh: qHTS Assay for inhibitors of the human cytomegalovirus (HCMV). HFF cells, HCMV-luciferase reporter, 72 h; active compounds read low. activity change, negative = inhibition, % at 57.5 µM. 410,000 compounds, 4.5% hits. AID 1259415, 2018; in the data active = activity change below about -60%; inconclusive = no clear call, values can overlap the other calls; inactive = above about -39%; note: % is set by controls: 0 for no effect and ±100 for the full control effect
#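 Steps: HFFs plated, 16 h 37C; compounds added; HCMV-luciferase added to MOI 1 PFU/cell; 72 h 37C; OneGlo reagent, 5 min room temperature; luminescence read, normalized to controls.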
# Pf growth 96h: Primary qHTS for delayed death inhibitors of the malarial parasite plastid, 96 hour incubation; 320,000 compounds, 6.9% hits; Potency, µM (series often up to 28.7 µM), without a hit: at the top dose activity change, negative = inhibition, usual class: inhibitors; P. falciparum luciferase reporter growth, 96 h; AID 504834, 2011; note: potency is the fitted concentration of half-maximal effect; % is set by controls: 0 for no effect and ±100 for the full control effect
#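 Plates of compound plus infected erythrocytes (2% hematocrit, 0.05% parasitemia final) incubate 96 hours, 37 C, 5% CO2. Detection reagent added; reduced luminescence from the parasites' luciferase reporter flags inhibition.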
# Pf growth 48h: Primary qHTS for delayed death inhibitors of the malarial parasite plastid, 48 hour incubation; 310,000 compounds, 5.9% hits; P. falciparum luciferase growth in erythrocytes, 48 h; Potency, µM (titrated, usually from 28.7 µM), without a hit: at the highest dose activity change, negative = inhibition, hits mostly inhibitors; note: potency is the fitted concentration of half-maximal effect; % is set by controls: 0 for no effect and ±100 for the full control effect
#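 Luciferase-expressing P. falciparum in infected erythrocytes (2% hematocrit, 0.1% parasitemia final) in RPMI 1640/0.5% Albumax were exposed to compound for 48 hours at 37 C, 5% CO2; growth read as luminescence.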
# HCV inh: qHTS Assay for Inhibitors of Hepatitis C Virus (HCV). 340,000 compounds, 3.4% hits. Huh7.5.1 HCVcc-Cre infection, luciferase reporter, 44 h. Potency, µM (titrated, usually from 41.8 µM), without a hit: at the highest dose activity change, negative = inhibition, hits mostly inhibitors; note: potency is the fitted concentration of half-maximal effect; % is set by controls: 0 for no effect and ±100 for the full control effect
#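 Cells seeded at 1,000/well and cultured 4 h, then compounds added followed by HCVcc-Cre virus (~0.5 moi). After 44 h further culture, luciferase substrate was added, plates held 15 min at room temperature, and luminescence read for 15 sec.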
# Sm TGR inh: qHTS Assay for the Inhibitors of Schistosoma Mansoni Peroxiredoxins; Schistosoma mansoni thioredoxin glutathione reductase (TGR), Q962Y6; AID 485364, 2010; purified TGR, DTNB reduction, TNB absorbance 405 nm; Potency, µM (series often up to 114 µM), without a hit: at the top dose activity change, negative = inhibition, most hits filed as inhibitors; 360,000 compounds, 3% hits; note: potency is the fitted concentration of half-maximal effect; % is set by controls: 0 for no effect and ±100 for the full control effect; nearly all actives have a fitted effect of over 60% in size
#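 Kinetic colorimetric format: TGR-catalysed, NADPH-driven DTNB reduction monitored via TNB absorbance. Enzyme dispensed at 20 nM; compound exposure 15 min at room temperature before reaction start.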
# SARS PLpro yeast-1: qHTS of Yeast-based Assay for SARS-CoV PLP | Potency, µM (top dose mostly 32.9 µM), inactives show at the top dose activity, positive = growth rescue, hits mostly activators | S. cerevisiae expressing SARS-CoV PLpro, growth rescue | 330,000 compounds, 0.19% hits; calls by dose curve; note: potency is the fitted concentration of half-maximal effect; 0% is about no effect; nearly all actives have a fitted effect of over 55% in size
# SARS PLpro yeast-2: qHTS of Yeast-based Assay for SARS-CoV PLP: Hit Validation | AID 652038, 2013 | 1,000 compounds, 19% hits | yeast expressing SARS-CoV PLpro, growth phenotype rescue | calls only | shares compounds with SARS PLpro yeast-1; call rule not given here
# Numbers without * were called inactive; i = inactive; u = inconclusive; x = no result given; + = active, no number; ! = repeats disagree; [ ] = remark or other dose. Rows were chosen to be rich in hits. Some 15% of all compounds tested hit in one or more screens of this group. Unless noted, calls come from the whole dose curve; as a rule, active = well fitted curve in the direction sought with a large enough effect; inconclusive = small, poorly fitted or top-dose-only effect, or another doubt; inactive = no such curve, though single readings can be large; an effect the other way counts as inactive or inconclusive.
SMILES,HCMV inh,Pf growth 96h,Pf growth 48h,HCV inh,Sm TGR inh,SARS PLpro yeast-1,SARS PLpro yeast-2
CC(C)N(Cc1ccccc1)C(=O)CN1c2cccc3cccc(c23)S1(=O)=O,-10.5,x,x,u,x,-28.2%,x
COCCNC(=S)N1CCN(S(=O)(=O)c2ccc(Cl)s2)CC1,18.2,u,u,10.2%,-4.6%,x,i
Cc1ccccc1S(=O)(=O)Cc1ccc(C(=O)NCCCN2CCN(C)CC2)o1,12.4,110.4%,u,13.7%,0.3%,u,i
CC(=O)O[C@@H]1[C@@]2(C)O[C@H]2CC[C@]23O[C@H]2[C@H](OC3=O)C2=C(C)C(=O)O[C@@]21O,-39.0,-18.0%,19.6%,u,-27.5%,u,i
COc1ccc(C2=Nn3c(nnc3-c3ccccc3)SC2)cc1OC,3.8,-26.1%,x,-4.7%,-0.8%,-2.8%,x
COc1ccccc1Cn1cc(C(=O)c2ccc(Cl)cc2)c(=O)c2cc3c(cc21)OCCO3,-8.2,x,x,x,-9.8%,x,x
CC(C)n1nc(Cc2cccc3ccccc23)c(C#N)c1N,4.3,x,x,x,x,x,x
O=C(N/N=C/c1c(O)n(C2CC2)c(=S)[nH]c1=O)c1ccccc1O,44.6,u,-12.6%,-0.8%,-14.2%,12.6µM*,i
COc1ccc(S(=O)(=O)N(CC(=O)N2CCN(c3ccccc3OC)CC2)c2ccccc2)cc1,x,22.3%,u,u,0.0%,4.47µM*,i
Oc1ccc(CN2CCC(Cc3ccccc3)CC2)c2cccnc12,-101.0*,2.5%,u,u,7.94µM*,2.51µM*,u
Cc1cccc(NC(=O)N2CC=C(c3c[nH]c4ccccc34)CC2)c1C,0.0,x,x,x,-29.4%,x,x
Oc1ccc(Cl)cc1/C=C/c1ccc2cccc(O)c2n1,1.5,-4.9%,u,u,x,-5.7%,x
O=C(CN1C(=O)C2C3C=CC(C3)C2C1=O)NCc1ccccc1 (configuration not stated),9.4,57.3%,2.0%,11.1%,11.9%,u,i
CCOc1cc(CNCCc2ccccc2)ccc1OCC(=O)NC(C)(C)C,-2.2,0.1%,u,u,4.4%,17.8µM*,i
Cc1cc(C)c(NC(=O)Cn2nnc(-c3ccccc3)n2)c(C)c1,-8.6,x,x,x,-3.0%,x,x
COc1cccc(/C=N/NC(=O)c2cc(-c3cccn3C)n[nH]2)c1O,u,u,u,5.01µM*,-8.3%,7.08µM*,u
COc1ccc(-c2ccc3c(c2)S(=O)(=O)c2cccc(C(=O)N4CCN(c5c(Cl)cncc5Cl)CC4)c2C3=O)cc1OC,34.3,x,x,u,x,3.3%,x
Cc1cccc(OCC(=O)Nc2ccc(S(=O)(=O)N3CCN(C)CC3)cc2)c1,12.3,u,u,u,0.6%,3.55µM*,i
CCCn1c(SCc2nc(-c3cc(OC)ccc3OC)no2)nnc1-c1ccc(Cl)cc1,-18.9,x,x,x,4.9%,x,x
COc1ccc(C(=O)COC(=O)C2CC3CCCC(C2)C3=O)cc1Br (configuration not stated),-12.1,6.8%,u,3.1%,-1.1%,u,i
CCc1ccccc1NC(=O)Nc1nnc(N2CCCC2)s1,-2.5,x,x,x,-8.1%,x,x
Cc1ccccc1Cn1c2ccccc2c2cnn(CC(=O)NCC(C)c3ccccc3)c(=O)c21 (configuration not stated),-0.5,x,x,x,-0.4%,x,x
CC(C)(C)c1cc(NC(=O)CSc2nncs2)n(-c2ccccc2)n1,52.8,42.4%,1.5%,u,-13.8%,-20.7%,x
CCCCCC(C)NC(=O)c1ccoc1C (configuration not stated),-12.8,-14.1%,19.9%,-5.5%,u,x,i
COc1ccc(NC(=O)CSc2ccc(-c3ccccn3)nn2)cc1OC,1.0,u,u,2.5%,-11.5%,10µM*,i
SMILES,HCMV inh,Pf growth 96h,Pf growth 48h,HCV inh,Sm TGR inh,SARS PLpro yeast-1,SARS PLpro yeast-2
C=CCn1c(SCc2cc(=O)n3cc(C)ccc3n2)nnc1-c1cccc(C)c1,u,u,-28.9%,u,-0.4%,11.2µM*,i
O=C(NCC1CCN(Cc2cccc(Cl)c2)CC1)Nc1ccc(Cl)cc1,u,5.5%,11.6%[0.00184 µM],u,1.6%,1.0%,x
Cc1ccccc1C(=O)/C(C#N)=N/Nc1c(C)n(C)n(-c2ccccc2)c1=O,-87.7*,12.4%,1.65µM*,u,-10.1%,20µM*,i
Cc1cc(-n2c(C)cc(C(=O)CSc3nc(N)cc(=O)[nH]3)c2C)no1,u,u,-7.0%,u,1.4%,0.8%,x
C=CCc1cc(OC)ccc1OCCN(C)Cc1ccccc1,5.6,-13.7%[5.75 µM],-2.3%,-6.4%,5.6%,u,i
CC(C)NC(=O)CN1C(=O)NC(CCc2ccccc2)C1=O (configuration not stated),-14.6,u,2.6%,1.6%,8.7%,3.55µM*,i
CCCCn1c(SCC(=O)Nc2ccc3c(c2)OCCO3)nnc1C(CC)N(C)C (configuration not stated),-3.2,-45.2%,u,-10.5%,-6.3%,8.7%,x
COc1ccccc1NCC(=O)N/N=C/C=C/c1ccccc1,-26.8,-1.0%,-6.0%,0.6%,-4.1%,u,i
CCCN(C(=O)CSCc1ccc(C)cc1)c1c(N)n(Cc2ccccc2)c(=O)[nH]c1=O,-10.4,x,x,x,x,x,x
Cc1noc(C(=O)N2CC3(C)CC2CC(C)(C)C3)c1Cl (configuration not stated),-16.7,u,x,-21.3%,0.0%,4.47µM*,i
Cc1c(C(=O)Oc2ccc(F)cc2)sc2ncn(Cc3cccc(F)c3)c(=O)c12,-39.9,11.3%,2.7%,6.8%,-1.7%,u,i
C=CCNC(=O)c1cc(-c2cccnc2)nc2ccccc12,85.2,u,9.6%,-20.8%,-11.6%,1.3%,x
C=C1CC2C=C(NC(C)=O)CC(C1)C2 (configuration not stated),17.6,8.3%,25.4%,6.3%,9.9%,u,i
CCNC(=S)N/N=C/c1cccs1,-16.4,4.65µM*,x,-3.0%,u,u,+
CN(C)C1CCN(Cc2cc(COCc3ccccc3)c3cccnc3c2O)C1 (configuration not stated),x,u,0.828µM*,x,14.1µM*,10µM*!,u
CC1=C(C(=O)N(C(C)C)C(C)C)CC(CC(=O)NC(c2ccccc2)c2ccccc2)C(=O)N1Cc1ccc(F)cc1 (configuration not stated),-19.4,x,x,x,x,x,x
